# According to PubChem BioAssay (EPA / NIEHS):
# The source made the active and inactive calls. Rule for the calls: active = hit-call score of the fitted dose curve at least 0.9, where 1 is the maximum; inactive = score below 0.9.
# Read-out: Intercellular Adhesion Molecule 1 (ICAM1), ICAM1 (gene 3383)
# Test: BSK_3C_ICAM1: BioMAP Diversity Plus: 3C Assay for Intercellular Adhesion Molecule 1 (ICAM1) Biomarker Activity (AID 2283003)
# Conditions: primary human endothelial cells (HUVEC); actives raise or lower the signal
# Protocol: BSK_3C is a cell-based, multiplexed-readout assay that uses umbilical vein endothelium, a human vascular primary cell, with measurements taken at 24 hours after chemical dosing in a 96-well plate.BSK_3C_ICAM1 is an assay component measured in the BSK_3C assay. It measures ICAM-1 antibody related to regulation of gene expression using ELISA technology.Data from the assay component BSK_3C_ICAM1 was analyzed into 1 assay endpoint. This assay endpoint, BSK_3C_ICAM1, was analyzed with bidirectional fitting relative to DMSO as the negative control and baseline of activity. Using a type of binding reporter, gain or loss-of-signal activity can be used to understand changes in the signaling as they relate to the gene ICAM1. Furthermore, this assay endpoint can be referred to as a primary readout, because this assay has produced multiple assay endpoints where this one serves a signaling function. To generalize the intended target to other relatable targets, this assay endpoint is annotated to the cell adhesion molecules intended target family, where the subfamily is Immunoglobulin CAM.
# The levels of cell surface (or secreted, indicated by the prefix "s") biomarker endpoints were measured by ELISA. Overt cytotoxicity to cells in confluent adherent cultures (all systems other than the BT system) was assessed by measuring total protein levels using sulforhodamine B (SRB) staining in parallel cultures at the time of biomarker measurements, indicated as SRB endpoints. For proliferation assays for adherent cell types, individual cell types are cultured at sub-confluence and relative cell numbers quantified by SRB staining at time points optimized for each system (48 h: 3C and CASM3C systems; 72 h: BT and HDF3CGF systems; 96 h: SAg system). SRB was performed by staining cells with 0.1% SRB after fixation with 10% TCA and reading wells at 560 nm.Viability and proliferation of PBMC (T cells) was quantified by Alamar Blue reduction for the SAg and BT systems. For PBMC viability (referred to as PBMC Cytotoxicity within the assay endpoint names), cells were plated (75,000/well in a 96-well plate) and then chemical samples added for 1 h before addition of activators, SEB and TSST-1 (20 ng/mL final concentration each). Cells were incubated for 90 h. Then, Alamar Blue (20 uL/well) (Invitrogen, Cat DAL1100) was added for 6 h, and the plates were read with a fluorescence microplate reader at 546/580 nm (excitation/emission). For PBMC proliferation, cells were plated and activated as above but incubated for only 16 h prior to addition of Alamar Blue. Plates were read after 6 h.
Compound,outcome,AC50
O=C(O)c1cccc(C[C@@H]2COc3ccc(OCc4nc5cc(F)ccc5s4)cc3[C@@H]2O)c1,inactive,
CCc1cccc(CC)c1N,inactive,
FC(F)(F)COC(OCC(F)(F)F)OCC(F)(F)F,inactive,
O=S(=O)(O)c1ccc(N=Nc2c(O)ccc3cc(S(=O)(=O)O)ccc23)cc1,inactive,
FC(F)=C(F)C(F)(F)C(F)(F)C(F)(F)C(F)(F)C(F)(F)C(F)(F)F,inactive,
COS(C)(=O)=O,inactive,
Cn1cc[nH]c1=S,inactive,
OCc1c[nH]c2ccccc12,inactive,
OCCNCCO,inactive,
CCCCCCCC1CCC(=O)O1 (stereo not given),inactive,
OC(Cn1cncn1)(Cn1cncn1)c1ccc(F)cc1F,inactive,
CC[C@H](C)C(=O)O[C@H]1C[C@H](O)C=C2C=C[C@H](C)[C@H](CC[C@@H](O)C[C@@H](O)CC(=O)O)[C@H]21,inactive,
NC(=O)NN=Cc1ccc([N+](=O)[O-])o1,inactive,
CCCCCCCCCC,inactive,
CCCCCCOC(=O)CC(CC(=O)OCCCCCC)(OC(=O)CCC)C(=O)OCCCCCC,inactive,
O=C(O)c1ccc2c(c1)nc(C(=O)NC1CCN(C3CC3)CC1)n2Cc1cc(-c2ccc(Cl)s2)on1,inactive,
FC(F)C(F)(F)COCC1CO1 (stereo not given),inactive,
CCCCCCCC/C=C\CCCCCCCC(=O)OC[C@@H](O)[C@H]1OC[C@H](O)[C@H]1O,inactive,
c1ccc2c(c1)-c1cccc3c1c-2cc1ccccc13,inactive,
CCCc1ccccc1,inactive,

Compound,outcome,AC50
COc1cc(C(C)C)c2c(c1)S(=O)(=O)N(COc1cc(=O)n3cccc(OCCN4CCCCC4)c3n1)C2=O,inactive,
Cc1ccc(S(=O)(=O)NC(=O)NN2CCCCCC2)cc1,inactive,
Cc1nc(-c2ccccn2)ncc1C(=O)Nn1cc(C)c2cc(F)ccc21,inactive,
Cc1cccc(O)c1C,inactive,
CCc1ccc(O)c(C(C)(C)C)c1,,31.5 µM (active)
OC[C@H]1O[C@@](CO)(O[C@H]2O[C@H](CO)[C@@H](O)[C@H](O)[C@H]2O)[C@@H](O)[C@@H]1O,inactive,
C=CCc1cc(S(=O)(=O)c2ccc(O)c(CC=C)c2)ccc1O,,29.3 µM (active)
COCc1nnc(-c2ccc[n+]([O-])c2)n1-c1c(Cl)c(Cl)cc2[nH]c(=O)c(=O)[nH]c12,inactive,
OCC(CO)(CO)CO,inactive,
CCCCOC(=O)c1ccccc1,inactive,
CCOc1ccc2[nH]cc(C(=O)NCc3ccccc3)c(=O)c2n1,inactive,
CC(C)c1nnc2ccc(-c3ocnc3-c3cc(F)ccc3F)cn12,inactive,
Cn1c(=O)c2[nH]cnc2n(C)c1=O,inactive,
OC[C@H]1O[C@@H]2O[C@H]3[C@H](O)[C@@H](O)[C@@H](O[C@H]4[C@H](O)[C@@H](O)[C@@H](O[C@H]5[C@H](O)[C@@H](O)[C@@H](O[C@H]6[C@H](O)[C@@H](O)[C@@H](O[C@H]7[C@H](O)[C@@H](O)[C@@H](O[C@H]1[C@H](O)[C@H]2O)O[C@@H]7CO)O[C@@H]6CO)O[C@@H]5CO)O[C@@H]4CO)O[C@@H]3CO,inactive,
O=C(O)[C@H](O)[C@@H](O)C(=O)O,inactive,
Cc1nccn1-c1ccc(Sc2cccc(C3(C(N)=O)CCOCC3)c2)cc1,inactive,
O=c1[nH]cnc2c1ncn2[C@H]1CC[C@@H](CO)O1,inactive,
c1ccc2ncccc2c1,inactive,
O=C(O)c1cccc(C(=O)O)c1,inactive,
C[C@]12C=CC(=O)C=C1CC[C@H]1[C@@H]3C[C@@H](O)[C@](O)(C(=O)CO)[C@@]3(C)C[C@H](O)[C@@]12F,inactive,
